{
  "source": "PubChem BioAssay",
  "key": {"PEG-3 [1]": {"target": "PEG-3 (UniProt Q6IN02)", "sequence (Q6IN02 whole entry, looked up)": "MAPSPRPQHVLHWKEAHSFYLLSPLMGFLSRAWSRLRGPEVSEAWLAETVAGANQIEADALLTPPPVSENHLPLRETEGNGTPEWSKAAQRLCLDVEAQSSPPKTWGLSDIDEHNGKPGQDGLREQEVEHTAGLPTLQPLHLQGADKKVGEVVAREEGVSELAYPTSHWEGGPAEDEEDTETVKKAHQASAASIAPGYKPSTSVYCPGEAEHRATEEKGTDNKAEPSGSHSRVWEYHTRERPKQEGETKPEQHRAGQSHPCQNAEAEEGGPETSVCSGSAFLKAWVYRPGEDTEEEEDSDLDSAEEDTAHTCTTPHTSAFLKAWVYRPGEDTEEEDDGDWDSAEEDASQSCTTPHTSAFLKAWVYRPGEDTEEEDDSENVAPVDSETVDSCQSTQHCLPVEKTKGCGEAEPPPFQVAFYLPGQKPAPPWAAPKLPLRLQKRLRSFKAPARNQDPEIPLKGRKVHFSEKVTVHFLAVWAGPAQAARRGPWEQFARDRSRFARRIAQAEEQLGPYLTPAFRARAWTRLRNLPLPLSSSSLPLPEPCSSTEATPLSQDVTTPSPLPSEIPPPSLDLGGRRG", "test": "Peg3 promoter luciferase inhibitors, potency, dose response, cell-based, HeLa, CREF/GAPDH counter-screen panel (AID 624167)", "settings": "HeLa PEG-Prom luciferase reporter, overnight, CREF/GAPDH counter-screens; run 1, dose range 1, at 100 µM (top of the series); in the data active = activity above about 50%; inactive = the rest"}, "PEG-3 [2]": {"target": "PEG-3 (UniProt Q6IN02)", "test": "Peg3 promoter luciferase inhibitors, potency, dose response, cell-based, HeLa, CREF/GAPDH counter-screen panel (AID 624167)", "settings": "HeLa PEG-Prom luciferase reporter, overnight, CREF/GAPDH counter-screens; run 2, dose range 1, at 100 µM (top of the series)"}, "[3]": {"test": "inhibitors of PAF-induced NFkB signaling in CF airway cells, dose response, cell-based, uHTS hits, panel, cytotoxicity readout (AID 624344)", "settings": "CF bronchial epithelial cells, PAF-induced NFkB reporter inhibition, with PAF, run 1; at 79 µM (top of the series)"}, "[4]": {"test": "inhibitors of PAF-induced NFkB signaling in CF airway cells, dose response, cell-based, uHTS hits, panel, cytotoxicity readout (AID 624344)", "settings": "CF bronchial epithelial cells, PAF-induced NFkB reporter inhibition, with PAF, run 2; at 79 µM (top of the series)"}, "Rat fibroblasts (CREF) [5]": {"test_system": "Rat fibroblasts (CREF)", "test": "Peg3 promoter luciferase inhibitors, potency, dose response, cell-based, HeLa, CREF/GAPDH counter-screen panel (AID 624167)", "settings": "CREF/GAPDH counter-screens; run 1, dose range 1, at 100 µM (top of the series)"}, "Rat fibroblasts (CREF) [6]": {"test_system": "Rat fibroblasts (CREF)", "test": "Peg3 promoter luciferase inhibitors, potency, dose response, cell-based, HeLa, CREF/GAPDH counter-screen panel (AID 624167)", "settings": "CREF/GAPDH counter-screens; run 2, dose range 1, at 100 µM (top of the series)"}, "[7]": {"target": "Tumor necrosis factor receptor superfamily member 10B (Homo sapiens) (UniProt O14763)", "sequence (O14763 whole entry, looked up)": "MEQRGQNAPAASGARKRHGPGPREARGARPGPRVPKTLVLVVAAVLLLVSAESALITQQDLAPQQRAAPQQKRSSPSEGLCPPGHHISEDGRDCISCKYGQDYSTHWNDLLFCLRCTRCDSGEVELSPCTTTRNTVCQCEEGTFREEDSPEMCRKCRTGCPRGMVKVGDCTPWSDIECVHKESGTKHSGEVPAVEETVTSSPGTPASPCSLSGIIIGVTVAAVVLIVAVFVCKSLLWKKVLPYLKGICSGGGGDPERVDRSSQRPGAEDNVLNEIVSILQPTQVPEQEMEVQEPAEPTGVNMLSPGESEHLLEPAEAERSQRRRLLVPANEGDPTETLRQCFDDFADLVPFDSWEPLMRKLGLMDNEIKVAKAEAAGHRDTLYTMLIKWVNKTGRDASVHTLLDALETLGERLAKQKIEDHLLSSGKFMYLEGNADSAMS", "test": "caspase-8 TRAIL sensitization, hit retest, confirmation, cell-based, NB7+caspase-8, with/without TRAIL, luminescence panel (AID 651596)", "settings": "NB7 neuroblastoma + caspase-8, TRAIL sensitization, luminescence viability, with TRAIL, mean of runs, at 10 µM, stronger effect = higher value"}, "[8]": {"test": "caspase-8 TRAIL sensitization, hit retest, confirmation, cell-based, NB7+caspase-8, with/without TRAIL, luminescence panel (AID 651596)", "settings": "NB7 neuroblastoma + caspase-8, without TRAIL, luminescence viability, without TRAIL, mean of runs, at 10 µM"}},
  "data": [
    {"smiles": "O=c1c2ccccc2nc(CSc2ncnc3nc[nH]c23)n1-c1ccc(Cl)c(Cl)c1", "values": [
      {"measurement": "inhibition", "setting": "PEG-3 [1]", "result": -43.1, "unit": "%"},
      {"measurement": "inhibition", "setting": "PEG-3 [2]", "result": 33.8, "unit": "%"}
    ]},
    {"smiles": "O=C1NC(=O)N(Cc2ccco2)C(=O)/C1=C/C=C/c1ccco1", "values": [
      {"measurement": "inhibition", "setting": "PEG-3 [1]", "result": 102, "unit": "%"},
      {"measurement": "inhibition", "setting": "PEG-3 [2]", "result": 102, "unit": "%"}
    ]},
    {"smiles": "O=C1NC2C(=CC(O)C(O)C2O)c2cc3c(c(O)c21)OCO3", "note": "(stereo not given)", "values": [
      {"measurement": "inhibition", "setting": "PEG-3 [1]", "result": 99.4, "unit": "%"},
      {"measurement": "inhibition", "setting": "PEG-3 [2]", "result": 94.9, "unit": "%"}
    ]},
    {"smiles": "COc1ccc(-n2nnnc2C(CCSC)N2CCC(n3c(=O)[nH]c4ccccc43)CC2)cc1", "note": "(stereo not given)", "values": [
      {"measurement": "inhibition", "setting": "[3]", "result": 97.9, "unit": "%"},
      {"measurement": "inhibition", "setting": "[4]", "result": 108, "unit": "%"}
    ]},
    {"smiles": "CCC(c1nnnn1-c1ccc2c(c1)OCCO2)N1CCC(n2c(=O)[nH]c3ccccc32)CC1", "note": "(stereo not given)", "values": [
      {"measurement": "inhibition", "setting": "PEG-3 [1]", "result": 101, "unit": "%"},
      {"measurement": "inhibition", "setting": "PEG-3 [2]", "result": 102, "unit": "%"},
      {"measurement": "inhibition", "setting": "Rat fibroblasts (CREF) [5]", "result": 76.5, "unit": "%"},
      {"measurement": "inhibition", "setting": "Rat fibroblasts (CREF) [6]", "result": 63.2, "unit": "%"}
    ]},
    {"smiles": "Cc1c(C(=O)N2CCC3(CC2)OCCO3)sc2ncnc(N3CCN(c4ccccn4)CC3)c12", "values": [
      {"measurement": "inhibition", "setting": "PEG-3 [1]", "result": 97.5, "unit": "%"},
      {"measurement": "inhibition", "setting": "PEG-3 [2]", "result": 102, "unit": "%"}
    ]},
    {"smiles": "CC(=O)OC1CC[C@]2(C#N)[C@H]3CC[C@]4(C)[C@H](C5C=CC(=O)O5)CCC4(O)C3CCC2(O)C1", "note": "(stereo not given in full)", "values": [
      {"measurement": "inhibition", "setting": "PEG-3 [1]", "result": 98.6, "unit": "%"},
      {"measurement": "inhibition", "setting": "PEG-3 [2]", "result": 99.5, "unit": "%"},
      {"measurement": "inhibition", "setting": "Rat fibroblasts (CREF) [5]", "result": -10.8, "unit": "%"},
      {"measurement": "inhibition", "setting": "Rat fibroblasts (CREF) [6]", "result": 7.93, "unit": "%"}
    ]},
    {"smiles": "COc1ccc(-n2nnnc2C(C2CC2)N2CCC(n3c(=O)[nH]c4ccccc43)CC2)cc1", "note": "(stereo not given)", "values": [
      {"measurement": "inhibition", "setting": "PEG-3 [1]", "result": 93.8, "unit": "%"},
      {"measurement": "inhibition", "setting": "PEG-3 [2]", "result": 95.7, "unit": "%"}
    ]},
    {"smiles": "CC(=O)OC1(C)CC(C)C(=O)C(C(O)CC2CC(=O)NC(=O)C2)C1", "note": "(stereo not given)", "values": [
      {"measurement": "inhibition", "setting": "PEG-3 [1]", "result": 96.1, "unit": "%"},
      {"measurement": "inhibition", "setting": "PEG-3 [2]", "result": 94.4, "unit": "%"},
      {"measurement": "inhibition", "setting": "Rat fibroblasts (CREF) [5]", "result": 61.8, "unit": "%"},
      {"measurement": "inhibition", "setting": "Rat fibroblasts (CREF) [6]", "result": 56.4, "unit": "%"},
      {"measurement": "inhibition", "setting": "[3]", "result": 117, "unit": "%"},
      {"measurement": "inhibition", "setting": "[4]", "result": 108, "unit": "%"}
    ]},
    {"smiles": "CCOC(=O)c1c(-n2c(C)cc(C=C3C(=O)NC(=S)NC3=O)c2C)sc2c1CCCC2", "values": [
      {"measurement": "inhibition", "setting": "PEG-3 [1]", "result": 96.7, "unit": "%"},
      {"measurement": "inhibition", "setting": "PEG-3 [2]", "result": 101, "unit": "%"},
      {"measurement": "inhibition", "setting": "Rat fibroblasts (CREF) [5]", "result": 95.9, "unit": "%"},
      {"measurement": "inhibition", "setting": "Rat fibroblasts (CREF) [6]", "result": 97.3, "unit": "%"}
    ]},
    {"smiles": "CCN(CC)C(=O)c1ccc(NC(=O)Nc2ccccc2F)cc1", "values": [
      {"measurement": "inhibition", "setting": "PEG-3 [1]", "result": 82.1, "unit": "%"},
      {"measurement": "inhibition", "setting": "PEG-3 [2]", "result": 93.2, "unit": "%"},
      {"measurement": "activity", "setting": "[7]", "result": 69.6, "unit": "%"},
      {"measurement": "activity", "setting": "[8]", "result": 63.9, "unit": "%"}
    ]},
    {"smiles": "CCN(CCCl)c1cc(CN(C)C)cc(NC(=O)c2ccc(C(=O)Nc3cc(CN(C)C)cc(N(CC)CCCl)c3)cc2)c1", "values": [
      {"measurement": "inhibition", "setting": "PEG-3 [1]", "result": 100, "unit": "%"},
      {"measurement": "inhibition", "setting": "PEG-3 [2]", "result": 101, "unit": "%"},
      {"measurement": "inhibition", "setting": "Rat fibroblasts (CREF) [5]", "result": 99.6, "unit": "%"},
      {"measurement": "inhibition", "setting": "Rat fibroblasts (CREF) [6]", "result": 97.7, "unit": "%"}
    ]},
    {"smiles": "O=Cc1cn(Cc2ccc(Br)cc2)c2ccccc12", "values": [
      {"measurement": "inhibition", "setting": "PEG-3 [1]", "result": 41.6, "unit": "%"},
      {"measurement": "inhibition", "setting": "PEG-3 [2]", "result": 72.9, "unit": "%"}
    ]},
    {"smiles": "C[C@@H]1C[C@@H]([C@H](O)CC2CC(=O)NC(=O)C2)C(=O)[C@@H](C)C1", "values": [
      {"measurement": "inhibition", "setting": "PEG-3 [1]", "result": 98, "unit": "%"},
      {"measurement": "inhibition", "setting": "PEG-3 [2]", "result": 101, "unit": "%"},
      {"measurement": "inhibition", "setting": "Rat fibroblasts (CREF) [5]", "result": 62.3, "unit": "%"},
      {"measurement": "inhibition", "setting": "Rat fibroblasts (CREF) [6]", "result": 58.2, "unit": "%"},
      {"measurement": "inhibition", "setting": "[3]", "result": 106, "unit": "%"},
      {"measurement": "inhibition", "setting": "[4]", "result": 116, "unit": "%"}
    ]},
    {"smiles": "CC(=O)OC(C)(C)/C=C/C(=O)C(C)(O)C1[C@H](O)C[C@@]2(C)C3CC=C4C(CC[C@@H](O)C4(C)C)[C@]3(CO)C(=O)C[C@]12C", "note": "(stereo not given in full)", "values": [
      {"measurement": "inhibition", "setting": "PEG-3 [1]", "result": 102, "unit": "%"},
      {"measurement": "inhibition", "setting": "PEG-3 [2]", "result": 101, "unit": "%"},
      {"measurement": "activity", "setting": "[7]", "result": 43.7, "unit": "%"},
      {"measurement": "activity", "setting": "[8]", "result": 71.7, "unit": "%"}
    ]}
  ]
}
